# Activity calls are given as the source filed them. Rule as the data show it, unless noted: active = inhibition above about 80%; inactive = the rest.
# Columns and labels:
# [1] = LFS_MB_P medulloblastoma growth inhibition, cell-based, chromothripsis tumors, cisplatin or BGB combos (AID 1671449); details: LFS_MB_P medulloblastoma cells;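 also: cells exposed for 96 hours; 0% = vehicle DMSO and 100% = killing by high DMSO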
# [2] = HDN33 neuroblastoma growth inhibition, cell-based, chromothripsis tumors, cisplatin or BGB combos (AID 1671450); details: HDN33 neuroblastoma cells, stronger effect = higher value;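 also: cells exposed to compound for four days; 0% = vehicle DMSO and 100% = cell killing by high DMSO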
# [3] = ICB984 medulloblastoma cell growth inhibition, synergistic combos for chromothripsis tumors, cisplatin or BGB combos (AID 1671451; call rule not given here;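 also: cells exposed for 96 hours before readout; 0% = vehicle DMSO and 100% = killing by high DMSO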); details: ICB984 medulloblastoma cells, drug combinations, stronger effect = higher value
# [4] = LFS_MB_1R medulloblastoma cell growth inhibition, synergistic combos for chromothripsis tumors, cisplatin or BGB combos (AID 1671452); details: LFS_MB_1R medulloblastoma cells, stronger effect = higher value;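 also: cells exposed for 96 hours before readout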
# [5] = HTB85 osteosarcoma cell growth inhibition, synergistic combos for chromothripsis tumors, BGB or cisplatin IC20 combos (AID 1671453); details: HTB85 osteosarcoma cells, drug combinations, stronger effect = higher value;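 also: cells exposed for 96 hours before readout; 0% = vehicle DMSO and 100% = high DMSO killing control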
# [6] = CRL2098 osteosarcoma cell growth inhibition, synergistic combos for chromothripsis tumors, BGB or cisplatin IC20 combos (AID 1671454); details: CRL2098 osteosarcoma cells, drug combinations, stronger effect = higher value;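 also: cells exposed for 96 h before readout; 0% = vehicle DMSO and 100% = killing by high DMSO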
# [7] = HD-MB03 medulloblastoma cell growth inhibition, synergistic combos for chromothripsis tumors, BGB or cisplatin IC20 combos (AID 1671455; in the data active = inhibition above about 83%;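 also: 0% = vehicle DMSO and 100% = high DMSO as cytotoxic control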); details: HD-MB03 medulloblastoma cells, stronger effect = higher value
# [8] = UWB1.289 ovarian carcinoma cell growth inhibition, synergistic combos for chromothripsis tumors, BGB or cisplatin combos (AID 1671456); details: UWB1.289 ovarian carcinoma cells, stronger effect = higher value;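 also: cells exposed to compound for four days; 0% = vehicle DMSO and 100% = killing by high DMSO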
# [9] = LFS_MB_2R medulloblastoma cell growth inhibition, synergistic combos for chromothripsis tumors, cisplatin combos (AID 1671457); details: LFS_MB_2R medulloblastoma cells, stronger effect = higher value;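 also: cells exposed to compound for four days before readout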
# [10] = MDA-MB-436 breast carcinoma cell growth inhibition, synergistic combos for chromothripsis tumors, BGB or cisplatin combos (AID 1671458; call rule not given here;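 also: cells exposed for 96 hours; 0% = vehicle DMSO and 100% = killing by high DMSO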); details: MDA-MB-436 breast carcinoma growth inhibition, drug combinations, stronger effect = higher value
# [11] = UWB1.289_BRCA1 ovarian cancer growth, cell-based, BGB or cisplatin combinations (AID 1671459); details: UWB1.289 BRCA1 ovarian carcinoma, drug combinations, stronger effect = higher value
# [12] = human astrocyte viability loss, single and combined drugs, cytotoxicity control for chromothriptic childhood tumor combination screen, cell-based, BGB or cisplatin IC20 combos (AID 1671460); details: Human astrocytes, drug combinations, stronger effect = higher value;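 also: cells exposed to compounds for 96 hours before viability readout; 0% = vehicle and 100% = killing control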
# [13] = growth inhibition of BT084 medulloblastoma cells, cell-based, ICGC_MB145, cisplatin and BGB IC40 combos (AID 1671461); details: drug combinations, stronger effect = higher value;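 also: cells exposed to drugs for 96 hours; 0% = vehicle DMSO and 100% = high DMSO full killing control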
# [14] = growth inhibition of RCMB18 medulloblastoma cells, cell-based, cisplatin and BGB IC40 combos (AID 1671462); details: stronger effect = higher value;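 also: cells exposed to compound for four days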
# [15] = growth inhibition of CRL1545 osteosarcoma cells, cell-based, cisplatin and BGB IC20 combos (AID 1671464); details: stronger effect = higher value;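 also: cells exposed to compound for 96 hours before readout; 0% = vehicle DMSO and 100% = high DMSO killing control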
# [16] = at 0.5 µM, stronger effect = higher value
# [17] = measured here: combination with BGB IC20, at 0.005 µM
# [18] = measured here: combination with BGB IC40, at 0.005 µM
# [19] = measured here: combination with BGB IC40, at 0.05 µM
# [20] = measured here: combination with cisplatin, at 0.5 µM, stronger effect = higher value
# [21] = measured here: combination with cisplatin, at 5 µM, stronger effect = higher value
# [22] = measured here: with BGB IC20 combination, at 0.5 µM
# [23] = measured here: with cisplatin IC20 combination, at 0.5 µM
# [24] = measured here: 5 uM single agent, at 5 µM
# [25] = measured here: combination with cisplatin, at 0.5 µM
# [26] = measured here: combination with cisplatin, at 5 µM
# [27] = measured here: with BGB IC20, at 0.5 µM
# [28] = measured here: with BGB IC20, at 5 µM
# [29] = measured here: with cisplatin IC20, at 0.5 µM
# [30] = measured here: with cisplatin IC20, at 5 µM
# [31] = measured here: combination with BGB at IC20, at 0.5 µM
# [32] = measured here: combination with cisplatin at IC20, at 0.5 µM
# [33] = measured here: combo with BGB at IC20, at 0.5 µM
# [34] = measured here: combo with cisplatin at IC20, at 0.5 µM
# [35] = measured here: inhibition with BGB combination, at 0.05 µM
# [36] = measured here: inhibition with cisplatin combination, at 0.05 µM
# [37] = measured here: BGB combination, at 0.5 µM
# [38] = measured here: BGB combination, at 5 µM
# [39] = measured here: cisplatin combination, at 0.5 µM
# [40] = measured here: cisplatin combination, at 5 µM
# [41] = BGB combination, concentration series, at 5 µM
# [42] = cisplatin combination, concentration series, at 5 µM
# [43] = measured here: combo with BGB IC20, at 0.5 µM
# [44] = measured here: combo with cisplatin IC20, at 0.5 µM
# [45] = cisplatin combination, at 0.5 µM
# [46] = measured here: BGB IC40 combination 0.05 uM, at 0.05 µM
# [47] = measured here: BGB IC40 combination, at 0.05 µM
structure (smiles),measurement,setting,value
O=c1ccn(C2CC(O)C(CO)O2)c(=O)[nH]1 (stereo unspecified),inhibition,[1]; [16],-18.8% (inactive)
same,inhibition,[1]; [17],-7.41%
same,inhibition,[1]; [18],-27.4%
same,inhibition,[1]; [19],-29.5%
same,inhibition,[1]; [20],-37.9%
same,inhibition,[1]; [21],-35.5%
same,inhibition,"[2]; BGB combo, at 5 µM",-20.7%
same,inhibition,[2]; at 0.5 µM,-36.9% (inactive)
same,inhibition,"[2]; cisplatin combo, at 5 µM",-20.7%
same,inhibition,[2]; [22],-38.7%
same,inhibition,[2]; [23],-41.3%
same,inhibition,"[2]; single agent, at 5 µM",-10.1%
same,inhibition,"[3]; BGB IC20 combo, at 0.005 µM",4%
same,inhibition,"[3]; BGB IC40 combo, at 0.005 µM",-31.4%
same,inhibition,"[3]; BGB IC40 combo, at 0.05 µM",-22%
same,inhibition,[3]; at 0.5 µM,-20.1% (inactive)
same,inhibition,"[3]; cisplatin combo, at 0.05 µM",-25.4%
same,inhibition,"[3]; cisplatin combo, at 0.5 µM",-21.2%
same,inhibition,"[3]; cisplatin combo, at 5 µM",-29.4%
same,inhibition,[3]; [24],-22%
same,inhibition,[4]; at 0.5 µM,-29.6% (inactive)
same,inhibition,[4]; [19],-35%
same,inhibition,[4]; [25],-32.9%
same,inhibition,[4]; [26],-47.4%
same,inhibition,[5]; at 0.5 µM,-20.1% (inactive)
same,inhibition,[5]; [27],-39.5%
same,inhibition,[5]; [28],-39.3%
same,inhibition,[5]; [29],-5.42%
same,inhibition,[5]; [30],-49.8%
same,inhibition,"[5]; single agent, at 5 µM",-26.7%
same,inhibition,[6]; at 0.5 µM,-68.3% (inactive)
same,inhibition,[6]; [31],-48.5%
same,inhibition,[6]; [32],-72.4%
same,inhibition,[7]; at 0.5 µM,-3.73% (inactive)
same,inhibition,[7]; [33],-8.35%
same,inhibition,[7]; [34],-4.82%
same,inhibition,[8]; at 0.5 µM,0.16% (inactive)
same,inhibition,[8]; [35],-21%
same,inhibition,[8]; [36],-1.45%
same,inhibition,[9]; at 0.5 µM,-20.5% (inactive)
same,inhibition,[9]; [25],-18.3%
same,inhibition,[9]; [26],-78.5%
same,inhibition,[10]; at 0.5 µM,-14.8% (inactive)
same,inhibition,[10]; [37],-6.54%
same,inhibition,[10]; [38],-25.5%
same,inhibition,[10]; [39],-29.1%
same,inhibition,[10]; [40],-17%
same,inhibition,[11]; [41],-3.77%
same,inhibition,[11]; at 0.5 µM,0.57% (inactive)
same,inhibition,[11]; [42],10.4%
same,inhibition,[12]; at 0.5 µM,3.18% (inactive)
same,inhibition,[12]; [43],-6.85%
same,inhibition,[12]; [44],4.49%
same,inhibition,[13]; at 0.5 µM,-24.6% (inactive)
same,inhibition,[13]; [45],-0.373%
same,inhibition,"[13]; cisplatin combination, at 5 µM",1.74%
same,inhibition,[13]; [46],26.6%
same,inhibition,"[13]; single agent, at 5 µM",-10.6%
same,inhibition,[14]; at 0.5 µM,-15.4% (inactive)
same,inhibition,"[14]; cisplatin combo, at 5 µM",1.69%
same,inhibition,[14]; [47],3.1%
same,inhibition,[14]; [25],9.29%
same,inhibition,"[14]; single agent, at 5 µM",-204%
same,inhibition,[15]; at 0.5 µM,-20.7% (inactive)
same,inhibition,[15]; [22],-5.72%
same,inhibition,[15]; [23],-31.1%
same,inhibition,"[15]; single agent, at 0.05 µM",-46.2%
same,inhibition,"[15]; single agent, at 5 µM",-14.8%
C[C@H](NC(=O)c1ccccc1N=Cc1c(O)ccc2ccccc12)c1ccccc1,inhibition,[1]; [16],-32.5% (inactive)
same,inhibition,[1]; [17],-24.4%
same,inhibition,[1]; [18],-29.4%
same,inhibition,[1]; [19],-11%
same,inhibition,[1]; [20],-57.7%
same,inhibition,[1]; [21],-10%
same,inhibition,"[2]; BGB combo, at 5 µM",-7.69%
same,inhibition,[2]; at 0.5 µM,1.7% (inactive)
same,inhibition,"[2]; cisplatin combo, at 5 µM",-4.45%
same,inhibition,[2]; [22],-2.8%
same,inhibition,[2]; [23],-1.48%
same,inhibition,"[2]; single agent, at 5 µM",7.54%
same,inhibition,"[3]; BGB IC20 combo, at 0.005 µM",1.67%
same,inhibition,"[3]; BGB IC40 combo, at 0.005 µM",-1.06%
same,inhibition,"[3]; BGB IC40 combo, at 0.05 µM",7.65%
same,inhibition,[3]; at 0.5 µM,-7.38% (inactive)
same,inhibition,"[3]; cisplatin combo, at 0.05 µM",3.01%
same,inhibition,"[3]; cisplatin combo, at 0.5 µM",-7.71%
same,inhibition,"[3]; cisplatin combo, at 5 µM",-12.4%
same,inhibition,[3]; [24],5.4%
same,inhibition,[4]; at 0.5 µM,-6.38% (inactive)
same,inhibition,[4]; [19],-9.7%
same,inhibition,[4]; [25],-2.62%
same,inhibition,[4]; [26],12.2%
same,inhibition,[5]; at 0.5 µM,1.08% (inactive)
same,inhibition,[5]; [27],5.46%
same,inhibition,[5]; [28],7.19%
same,inhibition,[5]; [29],-9.86%
same,inhibition,[5]; [30],-2.37%
same,inhibition,"[5]; single agent, at 5 µM",12.6%
same,inhibition,[6]; at 0.5 µM,5.5% (inactive)
same,inhibition,[6]; [31],-35.4%
same,inhibition,[6]; [32],58.3%
same,inhibition,[7]; at 0.5 µM,6.83% (inactive)
same,inhibition,[7]; [33],11.2%
same,inhibition,[7]; [34],5.12%
same,inhibition,[8]; at 0.5 µM,17.4% (inactive)
same,inhibition,[8]; [35],3.84%
same,inhibition,[8]; [36],5.13%
same,inhibition,[9]; at 0.5 µM,-0.99% (inactive)
same,inhibition,[9]; [25],5.16%
same,inhibition,[9]; [26],4.48%
same,inhibition,[10]; at 0.5 µM,-1.91% (inactive)
same,inhibition,[10]; [37],-7.38%
same,inhibition,[10]; [38],-1.84%
same,inhibition,[10]; [39],-10.5%
same,inhibition,[10]; [40],-4.49%
same,inhibition,[11]; [41],-2.68%
same,inhibition,[11]; at 0.5 µM,1.55% (inactive)
same,inhibition,[11]; [42],4.86%
same,inhibition,[12]; at 0.5 µM,3.33% (inactive)
same,inhibition,[12]; [43],4.85%
same,inhibition,[12]; [44],-2.44%
same,inhibition,[13]; at 0.5 µM,-3.76% (inactive)
same,inhibition,[13]; [45],0.659%
same,inhibition,"[13]; cisplatin combination, at 5 µM",-186%
same,inhibition,[13]; [46],5.69%
same,inhibition,"[13]; single agent, at 5 µM",-0.461%
same,inhibition,[14]; at 0.5 µM,-3.35% (inactive)
same,inhibition,"[14]; cisplatin combo, at 5 µM",-10.8%
same,inhibition,[14]; [47],-9.58%
same,inhibition,[14]; [25],-13.6%
same,inhibition,"[14]; single agent, at 5 µM",3.49%
same,inhibition,[15]; at 0.5 µM,-10.6% (inactive)
same,inhibition,[15]; [22],-16.9%
same,inhibition,[15]; [23],-9.19%
same,inhibition,"[15]; single agent, at 0.05 µM",-20.9%
same,inhibition,"[15]; single agent, at 5 µM",-71%

# Source: PubChem BioAssay
